Our source for the Potency values is PubChem BioAssay AID1540 (National Center for Advancing Translational Sciences (NCATS), 2009).

Inconclusive results are not listed. The source made the active and inactive calls. Calls follow the shape of the dose curve; as a rule, active = well fitted activation curve with a large enough effect; inconclusive = small, poorly fitted or top-dose-only effect, or effect the other way; inactive = flat fitted curve, though single readings scatter.

This test concerns the target Pyruvate kinase PKM (Homo sapiens) (UniProt P14618). Put plainly: Secondary assay for Activators of Human Pyruvate Kinase M2 isoform. A digest of the protocol: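 Purified hPK-M2 (10 nM) coupled to LDH (1 uM) and 0.2 mM NADH, with 0.1 mM PEP and 4.0 mM ADP in Tris-Cl pH 8.0 and 15 mM MgCl2. Initial rates from kinetic NADH fluorescence depletion over 3–6 min, normalized to fructose-bis-phosphate activation.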

Chain of Pyruvate kinase PKM (Homo sapiens) (P14618 whole entry, looked up, canonical isoform): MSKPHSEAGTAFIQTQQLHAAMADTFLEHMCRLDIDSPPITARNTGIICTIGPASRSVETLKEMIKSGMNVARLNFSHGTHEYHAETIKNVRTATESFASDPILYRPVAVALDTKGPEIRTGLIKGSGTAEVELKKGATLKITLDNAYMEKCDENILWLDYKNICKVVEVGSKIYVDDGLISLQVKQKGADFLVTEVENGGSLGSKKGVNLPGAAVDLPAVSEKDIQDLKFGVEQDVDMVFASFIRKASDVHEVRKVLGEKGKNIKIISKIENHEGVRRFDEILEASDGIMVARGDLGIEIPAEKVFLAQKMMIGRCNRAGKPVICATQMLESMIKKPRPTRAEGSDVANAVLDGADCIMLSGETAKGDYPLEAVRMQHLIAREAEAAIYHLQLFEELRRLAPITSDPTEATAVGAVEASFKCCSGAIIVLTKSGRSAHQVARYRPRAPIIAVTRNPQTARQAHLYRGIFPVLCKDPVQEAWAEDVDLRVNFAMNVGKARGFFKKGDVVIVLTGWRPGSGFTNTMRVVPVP

`Cn1c2cc(C(=O)O)sc2c2cnn(Cc3ccccc3F)c(=O)c21`: the Potency was 8.91 µM (active).
